This is part of a sample that, as a whole, favours compounds with a hit. Of some 83,000 tested, about 20% had one in any assay.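 Values shown are percent growth following 48 h exposure of cells in 96-well plates to a single concentration of compound; below 10 was considered active.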 Values without a mark were called inactive. Active and inactive are the calls of the source.

Test systems include HCT-15 colon; HT29 colon; SNB-75 CNS; SNB-19 CNS; U251 CNS; PC-3 prostate; SK-MEL-5 melanoma; UACC-62 melanoma; LOX IMVI melanoma; SK-MEL-28 melanoma; SK-MEL-2 melanoma; EKVX NSCLC; SN12C renal; UO-31 renal; TK-10 renal; ACHN renal; CAKI-1 renal; A498 renal; MOLT-4 leukemia; CCRF-CEM leukemia.
Common to all, as to experiment: NCI-60 one-dose screen, 48 h (100 = growth as untreated, 0 = no growth, -100 = all killed)
Holding throughout (conditions): 10 µM unless noted

Take `N/C(=N\C(N)=N\c1nc2ccccc2s1)c1ccc2ccccc2c1`: the growth in the assay with HCT-15 colon was 69%; in the assay on HT29 colon it was 104%; in the assay on SNB-75 CNS, 48.5%; in the assay on SNB-19 CNS, 94.7%; in the assay with U251 CNS, 47.9%; in the assay with PC-3 prostate, 50.6%. In addition, the growth in the assay on SK-MEL-5 melanoma is 97.4%; in the assay with UACC-62 melanoma, 93.4%; with LOX IMVI melanoma, -45.7% (active); in the assay with SK-MEL-28 melanoma, 95.5%; in the assay with SK-MEL-2 melanoma it was 97.7%; with EKVX NSCLC, 47.9%. Further, the growth in the assay with SN12C renal was 75.3%; with UO-31 renal, 23.4%; in the assay with TK-10 renal, 126%; with ACHN renal it was 78.4%; with CAKI-1 renal, 36.4%; with A498 renal it was 96.9%. The growth in the assay on MOLT-4 leukemia is 60.6%.
Consider `CC1(C)[C@@H](O)CC[C@]2(C)[C@H]3CC[C@@H]4[C@H]5[C@H](C(=O)/C=C\c6ccncc6)CC[C@]5(O)CC[C@@]4(C)[C@]3(C)CC[C@@H]12`, for which the growth is 20.3% with HCT-15 colon; 34.7% in the assay on HT29 colon; 21.2% with SNB-75 CNS; 58.7% in the assay on SNB-19 CNS; 61.1% with U251 CNS; 67.5% with PC-3 prostate. Moreover, the growth with SK-MEL-5 melanoma is 80.6%; in the assay on UACC-62 melanoma, 46.9%; with LOX IMVI melanoma, 5.63% (active); in the assay on SK-MEL-28 melanoma it was 74.8%; with SK-MEL-2 melanoma, 94.9%; in the assay on EKVX NSCLC, 42.8%. Besides, the growth with SN12C renal is 75.1%; in the assay on UO-31 renal, 53.1%; in the assay with TK-10 renal it was 100%; in the assay with ACHN renal it was 52.5%; with CAKI-1 renal, 35.1%; in the assay on A498 renal, 46.6%. The growth with CCRF-CEM leukemia was 8.75% (active); in the assay with MOLT-4 leukemia it was 27.9%.
For `Nc1ncc(-c2ccc3ncnc(N4CCc5cc(F)c(F)cc54)c3c2)cn1`, the growth is 23.1% in the assay with HCT-15 colon; 33.1% with HT29 colon; 27.3% in the assay on SNB-75 CNS; 43.1% in the assay on SNB-19 CNS; 41.2% with U251 CNS; 17.7% in the assay with PC-3 prostate. For the same compound, the growth in the assay on SK-MEL-5 melanoma is 16.2%; with UACC-62 melanoma, 9.67% (active); with LOX IMVI melanoma it was 11.1%; in the assay with SK-MEL-28 melanoma, 33.2%; in the assay on SK-MEL-2 melanoma it was 33.2%; with EKVX NSCLC it was 18.7%. Also, the growth with SN12C renal is 25.1%; with UO-31 renal it was 8.51% (active); in the assay with TK-10 renal it was -2.82% (active); in the assay with ACHN renal, 19.5%; in the assay with CAKI-1 renal it was 15.3%; with A498 renal, -42.9% (active). The growth in the assay on CCRF-CEM leukemia is 24.2%; in the assay on MOLT-4 leukemia it was 8.56% (active).
On to `COc1ccc(C2c3sc4c(C)cccc4c3Oc3nc(CC(=O)Nc4ccccc4)[nH]c(=O)c32)cc1` (stereo not drawn), for which the growth is 51.9% in the assay with HCT-15 colon; 94.1% in the assay with HT29 colon; 39.4% in the assay on SNB-75 CNS; 89% in the assay with SNB-19 CNS; 106% with U251 CNS; 83.1% in the assay on PC-3 prostate. In addition, the growth with SK-MEL-5 melanoma was 76.9%; in the assay with UACC-62 melanoma, 63.2%; in the assay on LOX IMVI melanoma, 48.5%; in the assay on SK-MEL-28 melanoma, 76%; in the assay with SK-MEL-2 melanoma it was 92.8%; in the assay on EKVX NSCLC, 47.1%. For the same compound, the growth in the assay with SN12C renal was 79.1%; with UO-31 renal, 46.7%; in the assay with TK-10 renal, 141%; in the assay on ACHN renal, 92.9%; with CAKI-1 renal, 46%; in the assay with A498 renal it was 70.6%. Also, in the assay with MOLT-4 leukemia, the growth was 101%.
Consider `COc1cc(-c2nc3sccn3c2-c2ccnc(S(C)(=O)=O)n2)ccc1F`, for which the growth is 77.9% in the assay on HCT-15 colon; 116% with HT29 colon; 76.1% in the assay with SNB-75 CNS; 92% in the assay with SNB-19 CNS; 99.1% with U251 CNS; 105% with PC-3 prostate. In addition, the growth was 96.5% in the assay with SK-MEL-5 melanoma; 81.3% in the assay with UACC-62 melanoma; 102% with LOX IMVI melanoma; 97.7% in the assay on SK-MEL-28 melanoma; 96% in the assay on SK-MEL-2 melanoma; 87.3% in the assay with EKVX NSCLC. The growth with SN12C renal is 88.7%; in the assay with UO-31 renal, 85.2%; with TK-10 renal, 120%; with ACHN renal it was 90.4%; with CAKI-1 renal, 85.2%; in the assay on A498 renal, 95.1%. Further, the growth in the assay on CCRF-CEM leukemia was 92.1%; with MOLT-4 leukemia, 83.5%.
As for `CCCCCCCn1cc2c(NCCc3ccccc3)ncnc2n1`, the growth in the assay on HCT-15 colon is 95.6%; in the assay on HT29 colon, 118%; in the assay with SNB-75 CNS, 90.6%; with SNB-19 CNS, 90.4%; in the assay with U251 CNS it was 96.1%; in the assay with PC-3 prostate it was 92.8%. The growth in the assay with SK-MEL-5 melanoma is 99.6%; with UACC-62 melanoma it was 74.2%; with LOX IMVI melanoma it was 117%; with SK-MEL-28 melanoma, 101%; with SK-MEL-2 melanoma it was 127%; with EKVX NSCLC it was 84.8%. In addition, the growth was 93.4% with SN12C renal; 71.2% in the assay with UO-31 renal; 119% in the assay on TK-10 renal; 95.1% in the assay with ACHN renal; 78.7% in the assay on CAKI-1 renal; 95.3% in the assay on A498 renal. The growth in the assay on CCRF-CEM leukemia is 96.2%; in the assay on MOLT-4 leukemia, 95.4%.
Consider `COc1c(N2CC3CCCNC3C2)c(F)cc2c(=O)c(C(=O)N/N=C/c3c[nH]c4ccccc34)cn(C3CC3)c12` (stereo not drawn), for which the growth was 57.4% with HCT-15 colon; 50.5% in the assay on HT29 colon; 99.5% with SNB-75 CNS; 103% in the assay with SNB-19 CNS; 99.2% in the assay with U251 CNS; 76.9% in the assay with PC-3 prostate. In addition, the growth with SK-MEL-5 melanoma is 95.3%; with UACC-62 melanoma, 103%; in the assay on LOX IMVI melanoma, 90.2%; in the assay with SK-MEL-28 melanoma, 104%; in the assay with SK-MEL-2 melanoma, 110%; with EKVX NSCLC it was 105%. The growth in the assay with SN12C renal was 95.7%; in the assay with UO-31 renal it was 77.2%; with TK-10 renal, 137%; in the assay on ACHN renal, 99.8%; in the assay on CAKI-1 renal, 98.7%; in the assay with A498 renal, 118%. Also, the growth is 71.2% in the assay on CCRF-CEM leukemia and 74.1% with MOLT-4 leukemia.
As to `NS(=O)(=O)c1ccc(Nc2nc(N/N=C/c3ccccn3)nc(Nc3ccccc3)n2)cc1`, the growth with HCT-15 colon is 17.6%; with HT29 colon, 6.29% (active); in the assay with SNB-75 CNS it was -25.4% (active); in the assay with SNB-19 CNS, 9.62% (active); in the assay on U251 CNS, -55.2% (active); with PC-3 prostate, -7.87% (active). The growth in the assay on SK-MEL-5 melanoma was -84.8% (active); with UACC-62 melanoma, -49.3% (active); in the assay on LOX IMVI melanoma, -43.7% (active); in the assay on SK-MEL-28 melanoma, -64.3% (active); in the assay on SK-MEL-2 melanoma it was -82% (active); in the assay with EKVX NSCLC, 13.3%. Moreover, the growth in the assay on SN12C renal was 2.73% (active); with UO-31 renal, 17.4%; with TK-10 renal, 2.56% (active); with ACHN renal, 17.5%; with CAKI-1 renal, -25.3% (active); in the assay on A498 renal, -67.6% (active). Also, the growth with CCRF-CEM leukemia was 5.99% (active); in the assay on MOLT-4 leukemia, 3.13% (active).

For the origin of these results see PubChem BioAssay (NCI).
